Values joined by “and” are separate entries in the source; they are usually repeats but may differ in a detail not shown here. Equal entries are not always repeated. The campaign covered roughly 360,000 compounds. About 1,500 (0.42%) were called active. Only a selection was taken, and actives are over-represented in it overall. A number with no mark means an inactive call. No stated cut-off is given here; in the data, active means inhibition above about 13% (passing the limit was not always enough); inactive means the rest.

The target of the test is Lon protease (Escherichia coli (strain K12)) (UniProt P0A9M0). The test can be described thus: E. coli eLon protease inhibition – biochemical, fluorescence polarization, primary screen (AID 602123).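 Further: 0% = enzyme with probe and DMSO and 100% = no enzyme.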 The conditions noted are these: purified E. coli Lon protease, at 7.94 µM, active compounds read high.
Sequence of Lon protease (Escherichia coli (strain K12)) (P0A9M0 whole entry, looked up): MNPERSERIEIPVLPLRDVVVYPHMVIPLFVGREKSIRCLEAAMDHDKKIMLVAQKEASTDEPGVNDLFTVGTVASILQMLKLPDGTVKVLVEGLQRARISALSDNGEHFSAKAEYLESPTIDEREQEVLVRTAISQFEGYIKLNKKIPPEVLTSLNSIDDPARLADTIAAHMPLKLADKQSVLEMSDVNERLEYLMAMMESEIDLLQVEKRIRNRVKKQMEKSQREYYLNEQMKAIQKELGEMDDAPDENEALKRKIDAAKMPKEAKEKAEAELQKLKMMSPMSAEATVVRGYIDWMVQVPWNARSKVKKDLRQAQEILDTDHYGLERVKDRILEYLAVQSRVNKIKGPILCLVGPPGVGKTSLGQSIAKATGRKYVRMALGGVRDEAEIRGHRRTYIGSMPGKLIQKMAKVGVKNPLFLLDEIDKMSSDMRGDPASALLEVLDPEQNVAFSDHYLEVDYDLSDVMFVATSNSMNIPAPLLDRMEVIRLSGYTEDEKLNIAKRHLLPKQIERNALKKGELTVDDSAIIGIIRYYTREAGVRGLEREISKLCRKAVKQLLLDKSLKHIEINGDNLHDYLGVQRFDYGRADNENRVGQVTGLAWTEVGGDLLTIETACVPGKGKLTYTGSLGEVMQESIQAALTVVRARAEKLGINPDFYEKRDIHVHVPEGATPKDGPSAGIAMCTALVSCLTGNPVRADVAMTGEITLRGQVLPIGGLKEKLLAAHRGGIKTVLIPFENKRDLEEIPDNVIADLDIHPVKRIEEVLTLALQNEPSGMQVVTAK
For orientation: inhibition means the drop in the measured response relative to a control, in per cent. Regarding `CCN(CC(=O)NC1CCS(=O)(=O)C1)c1nc(-c2cccnc2)nc2ccccc12` (configuration not stated), the inhibition was -4.31%.

For the compound `O=C(OCCOc1ccccc1Cl)c1cc(S(=O)(=O)N2CCCCC2)ccc1N1CCOCC1`, the inhibition is -5.06%.

Consider `CC(C)c1nc2sc3c(c2c(=O)n1N)CC(C)(C)OC3`, for which the inhibition is -4.29%.

With `COc1ccc2[nH]c(C)c(CCN(Cc3cccs3)C(=S)Nc3ccccc3OC)c2c1`, the inhibition was 18.1% (active).

As to `O=C(NCCOc1cccnc1)c1ccc(OC2CCN(Cc3ccccn3)CC2)cc1`, the inhibition is 6.74%.

`O=c1c2ccccc2nc2n1C(CSCc1cccc(C(F)(F)F)c1)CS2` (configuration not stated): the inhibition was -0.91%.

With `O=S(=O)(NCc1ccccn1)c1ccc(Br)s1`, the inhibition was -5.95%.

Turning to `CCn1nnnc1SCC(=O)c1ccc(C)cc1C`, the inhibition is -3.48%.

`Oc1ccc(N2CCN(C(=S)NCc3ccccc3)CC2)cc1`: the inhibition is 4.95%.

`Cc1ccc(N(C(=O)c2sc(C)nc2C)C(C(=O)NC(C)(C)C)c2ccncc2)cc1` (configuration not stated): the inhibition was 2.66%.

With `COCCNC(=O)CN(Cc1ccco1)C(=O)CCC(=O)Nc1nccs1`, the inhibition is -1.88%.

Regarding `CC1(C)C(c2cccs2)=[N+]([O-])C2(CCCCC2=O)N1O` (configuration not stated), the inhibition is -3.06%.

For `CCCCCCSc1nsc(N)n1`, the inhibition is -2.31%.

With `Cc1ccc(S(=O)(=O)N2CCC(C(=O)OCC(=O)N(C)c3ccccc3)CC2)cc1C`, the inhibition is -4.62%.

In the case of `COc1ccc(C2C(C#N)=C(N)Oc3cc(N)ccc32)cc1OC` (configuration not stated), the inhibition was -24.5%.

`CC1(C)NC(=O)N(CC(=O)Nc2ccc(-c3ccccc3)cc2)C1=O`: the inhibition is -5.51%.

Consider `COc1ccc(C(CC(=O)c2ccccc2)S(=O)(=O)c2ccccc2)cc1` (configuration not stated), for which the inhibition was -2.33%.

On to `CC(=O)NC(=S)Nc1ccc(NC(=S)NC(=O)c2ccc([N+](=O)[O-])cc2)cc1`, for which the inhibition was 21.3% (active).

As to `COCCN(C(=O)c1ccccc1F)c1c(N)n(Cc2ccccc2)c(=O)[nH]c1=O`, the inhibition is 2.64%.

As to `CC(=O)Nc1ccc(CN2CCN(Cc3ccc(F)c(F)c3)C(CCO)C2)cc1` (configuration not stated), the inhibition is -13.9%.

As to `CCOC(=O)C(C(=O)c1ccccc1)C(c1ccccc1)c1nccc2ccccc12` (configuration not stated), the inhibition was -5.25%.

For the compound `c1ccc(-c2ccc3c(c2)NC(C2Nc4cc(-c5ccccc5)ccc4O2)O3)cc1` (configuration not stated), the inhibition is -3.71%.

For `NC1=C([N+](=O)[O-])C(c2ccccc2)C2=C(CCCC2=O)O1` (configuration not stated), the inhibition was -4.86%.

As for `COc1ccc(C2C3=C(OC(C)=O)c4ccccc4C3=Nc3c2c(=O)n(C)c(=O)n3C)cc1` (configuration not stated), the inhibition is -3.27%.

In the case of `COc1ccc(-c2cc3nc(NCCOc4ccccc4)ccn3n2)cc1`, the inhibition was 5.17%.

On to `COCCCn1c(C(=O)NC2CCCCC2)cc2c(=O)n3cccc(C)c3nc21`, for which the inhibition is -13.7%.

`Cc1cccn2c(=O)c3cc(C#N)c(=O)n(CCCN4CCOCC4)c3nc12`: the inhibition is -13.8%.

Turning to `Cn1cc(CCC(=O)N2CCCC(C(=O)c3ccc(C(C)(C)C)cc3)C2)cn1` (configuration not stated), the inhibition was -1.82%.

Turning to `CSc1ccc(C(=O)C2CCCN(C(=O)c3ccc(C)nc3)C2)cc1` (configuration not stated), the inhibition is -8.1%.

As for `C[C@]12C=CC(=O)C=C1CC[C@@H]1[C@@H]2C(=O)C[C@@]2(C)[C@H]1CC[C@]2(O)C(=O)CO`, the inhibition was -2.3% and 1.49%.

On to `Cc1ccc(OCC(=O)Nc2cccc3c2CCCC3)cc1C`, for which the inhibition is -1.11%.

With `CCOCCN(C=O)c1cccc(OC)c1`, the inhibition was 32.6% (active).

For `Cc1cccc(C)c1N1CCN(S(=O)(=O)N2CCCCC2)CC1`, the inhibition is 2.21%.

As to `COCCn1c(N)c(N(Cc2ccccc2)C(=O)C2CCCCC2)c(=O)[nH]c1=O`, the inhibition is -5.01%.

In the case of `Cc1cccc(-c2nnc(SCC(=O)O)n2Cc2ccccc2)c1`, the inhibition was -7.43%.

Consider `CC(=O)Nc1ccc(NC(=S)NC(=O)c2ccc([N+](=O)[O-])c(C)c2)cc1`, for which the inhibition is -3.89%.

In the case of `COc1ccc(C(=O)NCc2nnc(SCCOc3ccccc3)n2C)cc1`, the inhibition is 19.3% (active).

In the case of `CN(C(=O)COC(=O)Cn1cnc2c1c(=O)n(C)c(=O)n2C)C1(C#N)CCCCC1`, the inhibition was -2.86%.

As to `Cc1nn(CC(=O)Nc2ccc(C#N)cc2)c(C)c1[N+](=O)[O-]`, the inhibition is -15.5%.

With `Cc1cc(Br)ccc1NC(=O)CCCOc1cc(=O)n(C)c2ccccc12`, the inhibition is -8.57%.

As to `O=C1C(Sc2cccc(F)c2)=C[C@@]2(O)CC[C@@H](O)[C@]1(Sc1cccc(F)c1)[C@H]2O`, the inhibition is -1.25%.

On to `COc1ccc(N2CCN(C3CCCCC3NS(=O)(=O)c3ccccc3)CC2)cc1` (configuration not stated), for which the inhibition is 17.2% (active).

Turning to `CC/C(C)=N/Nc1nc2sc3c(c2c(=O)[nH]1)CC(C)(C)OC3`, the inhibition is 20.9% (active).

For the compound `CCN(CC(=O)Nc1ccc2c(c1)OCO2)S(=O)(=O)c1ccccc1`, the inhibition is 7.87%.

Turning to `CN(C)c1ccc(Nc2c3c4c(cccc4n(C)c2=O)C(=O)c2ccccc2-3)cc1`, the inhibition was 48.2% (active).

Regarding `CC1(C)OC(=O)C(=CSc2ccc(C(C)(C)C)cc2)C(=O)O1`, the inhibition was -7.26%.

Regarding `COCCNC(=O)Nc1ccc2nc(-c3ccco3)c(-c3ccco3)nc2c1`, the inhibition is 25.9% (active).

`CC1(C)CC(N2CCN(C(c3ccccc3)c3ccccc3)CC2)=CC(=[N+]2CCCCC2)C1`: the inhibition is -3.99%.

Consider `COc1ccc(Nc2nc(-c3cccnc3)nc3ccccc23)cn1`, for which the inhibition was 51.2% (active).

Consider `Cc1cc(NC(=O)C(C)N2C(=O)c3ccccc3S2(=O)=O)no1` (configuration not stated), for which the inhibition was -0.19%.

Regarding `c1ccc(Cc2c(-c3ccco3)nc3c4ccccc4ccn23)cc1`, the inhibition is -7.97%.

Take `O=C(NCCc1ccco1)C(=O)NCCC1CCCCN1S(=O)(=O)c1ccccc1` (configuration not stated): the inhibition is 0.36%.

Take `COc1ccc2oc(C(=O)NCC(Cc3ccccc3)N(C)C)c(C)c2c1` (configuration not stated): the inhibition is 1.71%.

Regarding `COc1ccc(/C=C/CN2CCCC(C(=O)c3cc(F)ccc3F)C2)cc1` (configuration not stated), the inhibition was -0.58%.

In the case of `CN1/C(=c2/s/c(=C3/C(=O)N(c4ccccc4)NC3=Nc3ccccc3)n(C)c2=O)C(C)(C)c2ccccc21`, the inhibition is -167%.

Turning to `O=C(N/N=C1\CCSC1)c1cc(Cl)ccc1O`, the inhibition is -2.2%.

As to `Cc1cc(NS(=O)(=O)c2ccc(NC(=S)NC(=O)c3ccc(F)cc3Cl)cc2)no1`, the inhibition is 2.44%.

For the origin of these results see PubChem BioAssay AID602123 (The Scripps Research Institute Molecular Screening Center, 2011).
